Tau ThT inhib – qHTS for Inhibitors of Tau Fibril Formation, Thioflavin T Binding; Potency, µM (titrated, usually from 57.4 µM), for inactives: top-dose activity, negative = inhibition, most hits filed as inhibitors; AID 1460, 2008; hit rate 2.1% among 270,000; Microtubule-associated protein tau (Homo sapiens), P10636; recombinant tau K18 P301L, heparin-induced fibrillization, ThT fluorescence; note: nearly all actives have a fitted effect of over 55% in size
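In this qHTS, human K18 P301L tau is incubated with compound and heparin for 6 hr at 37 C, and Thioflavin T fluorescence then reports fibril load.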
Tau FP inhib – qHTS for Inhibitors of Tau Fibril Formation, Fluorescence Polarization; Microtubule-associated protein tau (Homo sapiens), P10636; K18 P301L tau heparin fibrillization, Alexa594 FP, 6 h; Potency, µM (top dose mostly 57.7 µM), inactives show top-dose activity, negative = inhibition, hits mostly inhibitors; hit rate 0.39% among 280,000; note: nearly all actives have a fitted effect of over 55% in size
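FP of Alexa 594-tau after heparin (20 uM) induction. Substrate: human K18 P301L, 15 uM unlabeled, 0.24 uM labeled. Buffer 100 mM sodium acetate pH 7. 6 hr, 37 C.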
NPSR antag – qHTS Assay for Antagonists of the Neuropeptide S Receptor: cAMP Signal Transduction. Potency, µM (titrated, usually from 38.3 µM), inactives show at the highest dose activity change, negative = inhibition, usual class: inhibitors. hit rate 1% among 220,000. Q6W5P4. AID 1461, 2008. CHO-NPSR cells, cAMP TR-FRET, antagonist mode; note: nearly all actives have a fitted effect of over 50% in size
Target sequence (Q6W5P4 whole entry, looked up): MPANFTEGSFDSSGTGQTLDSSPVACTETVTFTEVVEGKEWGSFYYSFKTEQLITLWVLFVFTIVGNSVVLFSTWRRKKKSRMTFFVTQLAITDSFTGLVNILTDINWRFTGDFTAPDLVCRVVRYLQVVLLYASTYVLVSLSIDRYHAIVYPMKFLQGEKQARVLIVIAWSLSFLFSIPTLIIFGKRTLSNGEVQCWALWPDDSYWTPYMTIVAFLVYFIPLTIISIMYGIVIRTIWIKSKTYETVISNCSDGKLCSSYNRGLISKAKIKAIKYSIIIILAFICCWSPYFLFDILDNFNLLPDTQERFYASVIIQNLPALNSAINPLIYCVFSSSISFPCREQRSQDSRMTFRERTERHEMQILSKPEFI
HPGD block – qHTS Assay for Inhibitors of HPGD (15-Hydroxyprostaglandin Dehydrogenase); 15-hydroxyprostaglandin dehydrogenase [NAD(+)] (Homo sapiens), P15428; purified HPGD, NADH fluorescence kinetic, PGE2 substrate; Potency, µM, without a hit: top-dose activity change, negative = inhibition, usual class: inhibitors; hit rate 4.3% among 150,000; active = well fitted inhibition curve with a large enough effect, not every such curve was filed as active; inconclusive = small, poorly fitted or top-dose-only effect, or another doubt; inactive = no such curve, though single readings can be large or run the other way
Target sequence (P15428 whole entry, looked up): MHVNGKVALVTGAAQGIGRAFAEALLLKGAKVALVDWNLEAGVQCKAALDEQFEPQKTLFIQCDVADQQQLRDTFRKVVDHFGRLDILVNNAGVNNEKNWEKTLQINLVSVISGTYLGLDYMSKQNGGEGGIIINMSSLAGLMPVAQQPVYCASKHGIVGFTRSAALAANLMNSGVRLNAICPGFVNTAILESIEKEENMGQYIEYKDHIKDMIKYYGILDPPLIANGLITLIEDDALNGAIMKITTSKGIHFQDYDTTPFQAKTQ
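NADH formation kinetics: reaction with 30 uM PGE2 and 1 mM NAD+ (final), 20 nM enzyme, Tris-HCl pH 8 with Tween 20, after 15 min compound preincubation at room temperature. Fluorescence change, last versus first of five reads.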
ALDH1A1 inh – qHTS Assay for Inhibitors of Aldehyde Dehydrogenase 1 (ALDH1A1); Aldehyde dehydrogenase 1A1 (Homo sapiens), P00352; Purified ALDH1A1, NADH fluorescence, propionaldehyde substrate; Potency, µM (titrated, usually from 75.3 µM), inactives show at the top dose activity, negative = inhibition, most hits filed as inhibitors; hit rate 7.3% among 220,000; AID 1030, 2008; active = well fitted inhibition curve with a large enough effect, not every such curve was filed as active; inconclusive = small, poorly fitted or top-dose-only effect, or another doubt; inactive = no such curve, though single readings can be large or run the other way;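 note: plate controls were no enzyme wells and a reference inhibitor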
Tau fluor counter – Counterscreen qHTS for Inhibitors of Tau Fibril Formation, Fluorescence Polarization. tau K18 P301L Alexa594 fluorescence, heparin fibrillization. Potency, µM (highest dose often 57.7 µM), without a hit: top-dose activity change, negative = decrease. hit rate 0.93% among 280,000; note: nearly all actives have a fitted effect of over 55% in size
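Human tau K18 P301L (15 uM unlabeled, 0.24 uM Alexa 594-labeled) in 100 mM sodium acetate pH 7 with 20 uM heparin, 6 hr at 37 C. ThT 30 uM added, 1 hr ambient; Alexa 594 FP and total fluorescence read at 555/632 nm.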
Active calls of the source: *; ? = inconclusive; . = no result given; [ ] = another dose, or the depositor's remark. Compounds with a hit are over-represented: about 9.5% of the library has one in this group of screens. Unless noted, calls come from the whole dose curve; as a rule, active = well fitted curve in the direction sought with a large enough effect; inconclusive = small, poorly fitted or top-dose-only effect, or another doubt; inactive = no such curve, though single readings can be large; an effect the other way counts as inactive or inconclusive. Unless noted, % is set by controls: 0 for no effect and ±100 for the full control effect; potency is the fitted concentration of half-maximal effect.

SMILES	Tau ThT inhib	Tau FP inhib	NPSR antag	HPGD block	ALDH1A1 inh	Tau fluor counter
c1ccc(OCCOCCN2CCN(C(c3ccccc3)c3ccccc3)CC2)cc1	?	-2%	-40%	-12%	?	-10%
Cc1ccc(C)c(CSc2nc3ncccc3[nH]2)c1	-9%	6%	.	.	.	-6%
Cc1cc(Nc2cccc(Cl)c2)nc2ccc(NC(=O)COc3ccc(Cl)cc3)cc12	?	-9%	.	.	.	7.9µM*[quencher]
CCn1c(=O)c(-c2ccccc2)c(O)c2ccccc21	3%	-1%	-24%[46.1 µM]	-6%	0%	4%
NS(=O)(=O)c1ccc(NC(=S)NCc2ccco2)cc1	?	-13%	-6%	.	6.3µM*	-10%
CC(C)CCn1nnnc1CN1CCN(C(c2ccccc2)c2ccccc2)CC1	?	-5%	?	.	14µM*	-16%
Nc1c(C(=O)c2ccccc2)sc2snc(SCC(=O)c3ccccc3)c12	7.9µM*	?	-10%[46.1 µM]	-29%	10µM*	?
NC(=O)CC[C@@H]1NC(=O)[C@H](CO)NC(=O)c2cc([N+](=O)[O-])cc(I)c2NCC[C@@H](C(N)=O)NC(=O)[C@H](Cc2ccc(O)cc2)NC1=O	-20%	1%	10%	-10%	3.5µM*	-13%
CCN(CC)C(=O)c1sc(NC(=O)C(C)Sc2nc(-c3ccccc3)cc(C(F)(F)F)n2)c(C(=O)OC)c1C (stereo not given)	25µM*	?	.	.	.	-26%
CCOC(=O)C(C)(C)N(Cc1cccc(C)c1)S(=O)(=O)c1cccc([N+](=O)[O-])c1	-11%	?	-20%[46.1 µM]	-9%	18µM*	?
Cc1ccc(NC(=O)c2c(Nc3ccccc3C)sc(C(=O)c3ccccc3)c2N)cc1	-16%	2%	.	.	.	?
Cc1cc(F)ccc1NCc1ccccc1[N+](=O)[O-]	?	-1%	38%	.	0.63µM*	?
COC(=O)CCC(=O)Nc1sc2c(c1C#N)CCCC2	-8%	3%	15%[46.1 µM]	.	11µM*	-5%
Nc1ccc(O)c(-c2nc3ccccc3s2)c1	10µM*	?	10%[46.1 µM]	-13%	-13%	?
CCCCCC(=O)NNC(=O)Cc1ccc([N+](=O)[O-])cc1	6%	-2%	11%	.	-10%	-7%
COc1ccc(S(=O)(=O)Nc2cc(C(=O)NCCC(C)C)ccc2N2CCOCC2)cc1	-14%	5%	-8%[46.1 µM]	-1%	14µM*	-13%
Cc1ccc(-n2cccc2C(=O)NS(=O)(=O)c2ccc(C)cc2)cc1	3%	0%	8%	.	.	7%
O=C(Nc1ccc(Cl)c(Cl)c1)Nc1ccccc1NS(=O)(=O)c1cccs1	?	14µM*	-32%	-4%	8%	7.1µM*[quencher]
Cc1ccc(-n2ncc3c(NCCCN4CCCC4=O)ncnc32)c(C)c1	-3%	-7%	8%	-26%	?	-5%
COC(=O)CCc1sc(Nc2ccc(OC)cc2)nc1-c1ccc(OC)cc1	?	10%	.	.	.	18µM*[quencher]
CCOC(=O)c1ccc(NC(=S)NNC(=O)C2(C)CC2(Cl)Cl)cc1 (stereo not given)	?	10%	-4%	28µM*	10µM*	-23%
CC1=NN(c2ccccc2)C(=O)C1N=Nc1ccc(C)cc1 (stereo not given)	-20%	-2%	4%	.	1%	-12%
Cc1ccc(NC(=O)CN2C(=O)C(c3ccc(C)cc3)=NC23CCCCCC3)cc1	-2%	-18%	.	.	.	-19%
COc1ccc(CNC(=O)CN(c2ccccc2OC)S(=O)(=O)c2ccc(C)cc2)cc1	-6%	-6%	.	.	.	4%
COc1ccc(CN2CCS(=O)(=O)CC2)cc1OC	0%	7%	14%	.	-14%	4%
SMILES	Tau ThT inhib	Tau FP inhib	NPSR antag	HPGD block	ALDH1A1 inh	Tau fluor counter
CN(C)c1ccc(/C=N/Nc2ccc(-n3ccnc3)nn2)cc1	5µM*	-9%	-19%[46.1 µM]	-9%	7.9µM*	?
CCN(C(=O)c1ccc(C(=O)N(CC)c2ccccc2C)cc1)c1ccccc1C	-6%	-3%	.	.	.	1%
CCN(CC)C(=O)CSc1nc2c(sc(=S)n2-c2ccccc2)c(=O)n1Cc1ccco1	?	?	10µM*	32µM*	10µM*	-20%
C[C@H]1Cc2c(-c3ccccc3)nc3c(c2CO1)CN(C(=O)C1CCCCC1)CC3	7%[11.5 µM]	-4%[11.6 µM]	.	-4%	-1%[13.5 µM]	-1%[11.6 µM]
C/C(CCC(=O)OC[C@@H]1O[C@H](C#Cc2ccccc2)C=C[C@@H]1Oc1ccc(C)cc1)=N/O[C@@H](C)c1cn([C@H](CO)Cc2ccccc2)nn1	-11%[11.5 µM]	?	.	.	-6%[13.5 µM]	-5%[11.6 µM]
O=C(Nc1ccc(N2CCN(C(=O)c3ccccc3)CC2)cc1)c1ccc([N+](=O)[O-])o1	4.5µM*	4%	?	.	11µM*	?
N#CCCCSc1nnc(CSc2nc3ccccc3s2)n1-c1ccccc1	-14%	4%	-13%[46.1 µM]	-7%	-2%	-3%
CC1CCCC(C)N1C(=O)CSc1nc2ccccc2s1 (stereo not given)	?	-7%	-18%[46.1 µM]	2.2µM*	22µM*	-20%
O=C(CCS(=O)(=O)c1cccc2nsnc12)N1CC(=O)N(CCc2ccccc2)C(=O)C1	-4%	-11%	-9%[46.1 µM]	-22%	22µM*	-10%
NC(=S)Nc1cccc(F)c1	2%	-4%	-16%	.	1%	1%
CCOc1ccc(NC(=O)CC2SC(=O)N(c3ccccc3)C2=O)cc1 (stereo not given)	?	12%	-29%	.	7.9µM*	-10%
Cc1ccc(NC(=O)NC(=O)N(C(C)C)S(=O)(=O)c2ccc(C)cc2)cc1	12%	?	9%	.	-8%	-23%
Cc1ccc(/C=C/C(=O)c2ccccc(=O)c2O)cc1C	13µM*	-15%	-23%	-27%	?	?
OCCN1CCOCCN(CCO)CCOCC1	-14%	-14%	-1%[46.1 µM]	1%	8%	-7%
O=C(CSc1nc2c(sc3ccccc32)c(=O)n1Cc1ccccc1)NCC1CCCO1 (stereo not given)	-5%	2%	-12%[46.1 µM]	-20%	0%	-4%
Cc1ccc(COc2ccsc2C(=O)NN)cc1	-1%	-3%	1%	.	6.3µM*	8%
C=CCNC(=S)N/N=C/c1cccc([N+](=O)[O-])c1	9%	1%	-43%	.	?	8%
